# From paper PMC7862700, “An all-to-all approach to the identification of sequence-specific readers for epigenetic DNA modifications on cytosine”
# Tests used:
# Test in all cases: DAPPL (digital affinity profiling via proximity ligation, sequencing); 10 mM Tris-HCl pH 7.5, 50 mM NaCl, 1 mM DTT, 4% glycerol, room temperature, 30 min; GST-TFs on glutathione beads, 16-mer random dsDNA library, 0.1% formaldehyde crosslink after washing; high values mean tight binding
# [1] = target: T1, FEV (Homo sapiens, UniProt Q99581 1-238); conditions: protein: recombinant; tags: N-terminal GST; dsDNA, one strand shown
# T1 sequence: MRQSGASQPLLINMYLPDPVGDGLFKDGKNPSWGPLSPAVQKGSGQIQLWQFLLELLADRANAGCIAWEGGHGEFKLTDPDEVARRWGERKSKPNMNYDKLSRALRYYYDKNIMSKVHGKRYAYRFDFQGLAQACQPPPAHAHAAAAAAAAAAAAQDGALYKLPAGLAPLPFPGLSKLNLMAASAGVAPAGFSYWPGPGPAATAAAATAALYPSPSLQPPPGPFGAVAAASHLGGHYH
# Summary of the method: (§1)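 Binding signal is each hexamer's read frequency for a factor divided by its frequency in the tag-only sample. The factors were GST-fused human transcription factors from yeast, captured on glutathione beads, DNA-barcoded and pooled with that sample. Pools were incubated with 200 nmole of a random double-stranded 16-mer DNA library in Tris/NaCl/DTT/glycerol buffer at room temperature for 30 min, then washed, crosslinked with 0.1% formaldehyde, proximity-ligated with BsaI/T4 ligase (1 h, 37 °C), PCR-amplified and sequenced on an Illumina NextSeq500.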
# [2] = target: ETV5 (Homo sapiens, UniProt P41161 1-510); conditions: protein: recombinant; tags: N-terminal GST; dsDNA, one strand shown
# Summary of the method: as §1
# [3] = target: HSF1 (Homo sapiens, UniProt Q00613 1-529); conditions: protein: recombinant; tags: N-terminal GST; chain copies: 3; dsDNA, one strand shown
# Summary of the method: as §1
# [4] = target: T2, SPIC (Homo sapiens, UniProt Q8N5J4 1-248); conditions: protein: recombinant; tags: N-terminal GST; dsDNA, one strand shown
# T2 sequence: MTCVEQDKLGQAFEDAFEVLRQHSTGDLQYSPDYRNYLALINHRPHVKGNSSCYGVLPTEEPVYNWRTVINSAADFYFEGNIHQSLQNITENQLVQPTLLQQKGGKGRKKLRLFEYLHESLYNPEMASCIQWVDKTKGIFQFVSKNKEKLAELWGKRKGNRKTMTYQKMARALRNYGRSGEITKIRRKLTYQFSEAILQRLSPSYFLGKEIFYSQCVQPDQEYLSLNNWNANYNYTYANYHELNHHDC
# Summary of the method: as §1
# [5] = target: ELF4 (Homo sapiens, UniProt Q99607 1-663); conditions: protein: recombinant; tags: N-terminal GST; dsDNA, one strand shown
# Summary of the method: as §1
# [6] = target: T3, ELK4 (Homo sapiens, UniProt P28324-2 1-405); conditions: protein: recombinant; tags: N-terminal GST; dsDNA, one strand shown
# T3 sequence: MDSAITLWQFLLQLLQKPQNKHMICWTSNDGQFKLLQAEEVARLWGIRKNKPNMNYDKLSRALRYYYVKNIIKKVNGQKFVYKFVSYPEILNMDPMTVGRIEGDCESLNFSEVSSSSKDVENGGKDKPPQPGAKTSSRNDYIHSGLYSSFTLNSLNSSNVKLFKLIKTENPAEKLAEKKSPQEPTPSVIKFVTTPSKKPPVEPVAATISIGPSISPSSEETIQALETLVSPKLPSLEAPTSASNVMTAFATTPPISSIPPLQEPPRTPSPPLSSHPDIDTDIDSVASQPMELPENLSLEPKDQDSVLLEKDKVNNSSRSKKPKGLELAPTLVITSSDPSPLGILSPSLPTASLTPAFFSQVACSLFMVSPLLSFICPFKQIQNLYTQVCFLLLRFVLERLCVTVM
# Summary of the method: as §1
# [7] = target: T4, ETV2 (Homo sapiens, UniProt O00321 1-342); conditions: protein: recombinant; tags: N-terminal GST; dsDNA, one strand shown
# T4 sequence: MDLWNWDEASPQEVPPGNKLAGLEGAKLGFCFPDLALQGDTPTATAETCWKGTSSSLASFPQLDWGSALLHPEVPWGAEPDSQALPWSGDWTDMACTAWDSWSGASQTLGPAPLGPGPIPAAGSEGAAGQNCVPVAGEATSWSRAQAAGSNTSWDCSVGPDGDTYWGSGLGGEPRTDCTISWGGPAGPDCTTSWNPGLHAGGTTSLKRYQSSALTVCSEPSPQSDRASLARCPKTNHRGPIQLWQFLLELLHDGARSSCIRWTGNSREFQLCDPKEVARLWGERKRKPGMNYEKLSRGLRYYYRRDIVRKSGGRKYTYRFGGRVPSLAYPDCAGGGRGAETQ
# Summary of the method: as §1
# [8] = target: T5, ELF3 (Homo sapiens, UniProt P78545 1-371); conditions: protein: recombinant; tags: N-terminal GST; dsDNA, one strand shown
# T5 sequence: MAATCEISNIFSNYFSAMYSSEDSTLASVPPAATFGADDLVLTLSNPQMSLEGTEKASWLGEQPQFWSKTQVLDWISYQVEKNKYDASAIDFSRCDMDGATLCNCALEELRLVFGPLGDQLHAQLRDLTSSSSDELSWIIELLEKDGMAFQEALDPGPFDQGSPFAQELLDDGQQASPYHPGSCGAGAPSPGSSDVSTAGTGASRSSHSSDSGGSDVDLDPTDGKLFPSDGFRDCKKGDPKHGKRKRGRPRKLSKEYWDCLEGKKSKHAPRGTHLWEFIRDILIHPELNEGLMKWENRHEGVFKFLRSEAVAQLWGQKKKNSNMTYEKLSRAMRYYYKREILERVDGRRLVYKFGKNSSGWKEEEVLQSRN
# Summary of the method: as §1
# [9] = target: CRX (Homo sapiens, UniProt O43186 1-299); conditions: protein: recombinant; tags: N-terminal GST; dsDNA, one strand shown
# Summary of the method: as §1
# [10] = target: ETV1 (Homo sapiens, UniProt P50549 1-477); conditions: protein: recombinant; tags: N-terminal GST; dsDNA, one strand shown
# Summary of the method: as §1
# [11] = target: T6, ERF (Homo sapiens, UniProt P50548 1-548); conditions: protein: recombinant; tags: N-terminal GST; dsDNA, one strand shown
# T6 sequence: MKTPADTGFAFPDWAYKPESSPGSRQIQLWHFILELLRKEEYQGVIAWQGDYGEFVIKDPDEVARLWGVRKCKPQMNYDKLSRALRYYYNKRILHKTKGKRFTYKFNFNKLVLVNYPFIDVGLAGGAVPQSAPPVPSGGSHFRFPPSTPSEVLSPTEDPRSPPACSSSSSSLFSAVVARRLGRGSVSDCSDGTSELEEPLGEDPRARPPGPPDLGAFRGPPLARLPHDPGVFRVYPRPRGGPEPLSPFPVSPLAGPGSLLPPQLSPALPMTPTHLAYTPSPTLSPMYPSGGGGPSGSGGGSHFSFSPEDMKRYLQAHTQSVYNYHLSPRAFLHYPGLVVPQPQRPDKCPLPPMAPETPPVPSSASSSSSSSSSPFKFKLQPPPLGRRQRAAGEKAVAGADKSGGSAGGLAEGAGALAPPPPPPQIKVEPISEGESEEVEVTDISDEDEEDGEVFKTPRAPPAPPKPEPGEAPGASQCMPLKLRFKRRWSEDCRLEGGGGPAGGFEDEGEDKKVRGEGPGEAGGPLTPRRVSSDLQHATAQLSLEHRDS
# Summary of the method: as §1
# [12] = target: T7, ETV3L (Homo sapiens, UniProt Q6ZN32 1-361); conditions: protein: recombinant; tags: N-terminal GST; dsDNA, one strand shown
# T7 sequence: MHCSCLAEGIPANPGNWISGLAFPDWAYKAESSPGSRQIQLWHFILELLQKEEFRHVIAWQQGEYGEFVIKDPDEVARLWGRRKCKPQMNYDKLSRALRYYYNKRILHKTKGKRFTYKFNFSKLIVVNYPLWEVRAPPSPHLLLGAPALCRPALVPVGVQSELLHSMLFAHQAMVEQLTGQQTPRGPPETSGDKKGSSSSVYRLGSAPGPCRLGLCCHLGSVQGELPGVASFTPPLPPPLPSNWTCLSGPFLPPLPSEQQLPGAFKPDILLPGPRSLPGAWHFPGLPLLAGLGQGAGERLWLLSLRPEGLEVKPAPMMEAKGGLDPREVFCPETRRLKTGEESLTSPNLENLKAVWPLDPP
# Summary of the method: as §1
# [13] = target: T8, ETS2 (Homo sapiens, UniProt P15036 1-469); conditions: protein: recombinant; tags: N-terminal GST; dsDNA, one strand shown
# T8 sequence: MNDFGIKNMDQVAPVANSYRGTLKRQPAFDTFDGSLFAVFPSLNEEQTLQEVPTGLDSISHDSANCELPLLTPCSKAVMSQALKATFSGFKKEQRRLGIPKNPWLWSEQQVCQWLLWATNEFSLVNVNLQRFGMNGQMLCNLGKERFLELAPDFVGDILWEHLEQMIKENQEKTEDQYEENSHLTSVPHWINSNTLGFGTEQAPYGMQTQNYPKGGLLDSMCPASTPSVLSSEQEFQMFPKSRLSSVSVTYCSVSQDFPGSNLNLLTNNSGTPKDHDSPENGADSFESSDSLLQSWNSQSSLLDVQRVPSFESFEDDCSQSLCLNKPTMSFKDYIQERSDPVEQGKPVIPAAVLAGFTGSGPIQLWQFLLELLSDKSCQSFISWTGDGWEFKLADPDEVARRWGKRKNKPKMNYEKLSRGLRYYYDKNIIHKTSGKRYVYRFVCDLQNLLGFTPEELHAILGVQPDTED
# Summary of the method: as §1
# [14] = target: T9, SPDEF (Homo sapiens, UniProt O95238 1-335); conditions: protein: recombinant; tags: N-terminal GST; dsDNA, one strand shown
# T9 sequence: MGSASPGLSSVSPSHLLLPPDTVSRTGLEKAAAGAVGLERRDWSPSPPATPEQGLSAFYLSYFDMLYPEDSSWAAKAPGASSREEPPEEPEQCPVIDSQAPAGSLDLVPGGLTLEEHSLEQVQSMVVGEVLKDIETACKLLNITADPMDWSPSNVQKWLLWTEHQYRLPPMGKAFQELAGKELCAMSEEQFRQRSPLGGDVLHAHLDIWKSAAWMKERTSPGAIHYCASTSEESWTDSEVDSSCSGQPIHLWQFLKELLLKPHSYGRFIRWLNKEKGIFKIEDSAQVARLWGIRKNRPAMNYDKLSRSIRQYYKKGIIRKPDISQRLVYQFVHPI
# Summary of the method: as §1
# [15] = target: T10, ETV7 (Homo sapiens, UniProt Q9Y603 1-341); conditions: protein: recombinant; tags: N-terminal GST; dsDNA, one strand shown
# T10 sequence: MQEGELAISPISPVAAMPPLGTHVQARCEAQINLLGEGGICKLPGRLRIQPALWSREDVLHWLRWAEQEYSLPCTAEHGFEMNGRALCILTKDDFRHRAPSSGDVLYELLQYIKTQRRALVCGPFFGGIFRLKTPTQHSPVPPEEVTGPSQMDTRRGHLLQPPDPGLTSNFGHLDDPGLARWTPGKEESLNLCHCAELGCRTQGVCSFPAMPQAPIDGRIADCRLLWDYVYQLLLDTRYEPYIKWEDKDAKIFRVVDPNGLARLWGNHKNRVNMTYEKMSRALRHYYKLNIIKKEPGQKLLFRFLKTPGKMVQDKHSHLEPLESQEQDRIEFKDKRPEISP
# Summary of the method: as §1
# [16] = target: T11, ELF5 (Homo sapiens, UniProt Q9UKW6-2 1-255); conditions: protein: recombinant; tags: N-terminal GST; dsDNA, one strand shown
# T11 sequence: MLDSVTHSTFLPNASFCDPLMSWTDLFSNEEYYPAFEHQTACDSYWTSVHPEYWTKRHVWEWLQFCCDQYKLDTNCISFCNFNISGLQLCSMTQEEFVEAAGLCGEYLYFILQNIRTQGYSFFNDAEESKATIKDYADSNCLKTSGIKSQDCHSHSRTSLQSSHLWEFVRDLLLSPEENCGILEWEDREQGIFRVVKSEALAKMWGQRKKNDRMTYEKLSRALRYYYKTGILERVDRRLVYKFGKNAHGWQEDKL
# Summary of the method: as §1
# [17] = target: T12, ETV3 (Homo sapiens, UniProt P41162-2 1-143); conditions: protein: recombinant; tags: N-terminal GST; dsDNA, one strand shown
# T12 sequence: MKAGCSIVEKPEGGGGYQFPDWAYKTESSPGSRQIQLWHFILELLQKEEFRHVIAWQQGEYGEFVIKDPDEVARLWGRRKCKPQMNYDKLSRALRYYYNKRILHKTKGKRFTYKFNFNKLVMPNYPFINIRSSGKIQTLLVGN
# Summary of the method: as §1
# [18] = target: ETV6 (Homo sapiens, UniProt P41212 1-452); conditions: protein: recombinant; tags: N-terminal GST; dsDNA, one strand shown
# Summary of the method: as §1
# ETV5, sequence (P41161 whole entry): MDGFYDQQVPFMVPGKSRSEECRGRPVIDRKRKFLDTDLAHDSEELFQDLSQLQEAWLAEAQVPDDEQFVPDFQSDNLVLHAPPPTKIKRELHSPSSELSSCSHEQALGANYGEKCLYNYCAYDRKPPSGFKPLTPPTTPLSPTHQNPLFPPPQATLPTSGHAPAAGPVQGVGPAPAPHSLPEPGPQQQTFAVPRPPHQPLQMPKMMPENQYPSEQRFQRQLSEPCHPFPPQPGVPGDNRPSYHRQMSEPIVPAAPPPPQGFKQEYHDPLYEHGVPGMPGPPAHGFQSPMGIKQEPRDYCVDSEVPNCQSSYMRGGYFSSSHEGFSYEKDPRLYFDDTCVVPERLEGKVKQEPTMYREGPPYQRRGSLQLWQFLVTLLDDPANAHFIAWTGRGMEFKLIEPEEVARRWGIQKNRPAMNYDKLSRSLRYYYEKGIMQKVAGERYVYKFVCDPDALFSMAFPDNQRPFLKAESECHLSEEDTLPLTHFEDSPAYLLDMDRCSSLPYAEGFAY
# HSF1, sequence (Q00613 whole entry): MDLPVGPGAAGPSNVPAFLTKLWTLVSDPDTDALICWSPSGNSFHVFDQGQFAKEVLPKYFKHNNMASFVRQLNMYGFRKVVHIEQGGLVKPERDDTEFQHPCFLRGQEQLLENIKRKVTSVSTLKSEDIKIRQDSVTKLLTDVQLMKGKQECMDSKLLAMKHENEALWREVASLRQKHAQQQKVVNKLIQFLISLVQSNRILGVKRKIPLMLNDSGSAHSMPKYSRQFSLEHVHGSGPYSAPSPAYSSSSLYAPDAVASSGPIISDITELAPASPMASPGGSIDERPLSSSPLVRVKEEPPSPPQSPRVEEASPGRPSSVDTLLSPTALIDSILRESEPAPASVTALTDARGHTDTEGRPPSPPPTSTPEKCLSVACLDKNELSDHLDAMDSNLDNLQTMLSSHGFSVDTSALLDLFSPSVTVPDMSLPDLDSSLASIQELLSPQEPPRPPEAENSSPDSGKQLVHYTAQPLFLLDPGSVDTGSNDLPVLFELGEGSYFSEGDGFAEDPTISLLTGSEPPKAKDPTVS
# ELF4, sequence (Q99607 whole entry): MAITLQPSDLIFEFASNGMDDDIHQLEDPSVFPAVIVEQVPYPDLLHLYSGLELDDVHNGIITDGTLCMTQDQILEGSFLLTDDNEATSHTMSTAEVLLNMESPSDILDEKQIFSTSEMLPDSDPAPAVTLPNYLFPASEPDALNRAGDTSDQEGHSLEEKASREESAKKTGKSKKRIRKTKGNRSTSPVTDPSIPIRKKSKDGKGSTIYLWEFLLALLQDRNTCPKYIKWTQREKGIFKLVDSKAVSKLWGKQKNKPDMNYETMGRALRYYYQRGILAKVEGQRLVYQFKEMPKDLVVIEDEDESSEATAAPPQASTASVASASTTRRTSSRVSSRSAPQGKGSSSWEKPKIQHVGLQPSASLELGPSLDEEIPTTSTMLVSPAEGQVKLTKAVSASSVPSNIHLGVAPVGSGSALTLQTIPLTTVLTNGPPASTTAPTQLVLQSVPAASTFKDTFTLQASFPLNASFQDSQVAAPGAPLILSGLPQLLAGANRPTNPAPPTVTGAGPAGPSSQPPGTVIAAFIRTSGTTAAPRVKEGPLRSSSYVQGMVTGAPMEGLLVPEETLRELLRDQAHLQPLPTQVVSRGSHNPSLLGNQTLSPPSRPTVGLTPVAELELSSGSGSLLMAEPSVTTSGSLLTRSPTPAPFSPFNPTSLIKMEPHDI
# ETV6, sequence (P41212 whole entry): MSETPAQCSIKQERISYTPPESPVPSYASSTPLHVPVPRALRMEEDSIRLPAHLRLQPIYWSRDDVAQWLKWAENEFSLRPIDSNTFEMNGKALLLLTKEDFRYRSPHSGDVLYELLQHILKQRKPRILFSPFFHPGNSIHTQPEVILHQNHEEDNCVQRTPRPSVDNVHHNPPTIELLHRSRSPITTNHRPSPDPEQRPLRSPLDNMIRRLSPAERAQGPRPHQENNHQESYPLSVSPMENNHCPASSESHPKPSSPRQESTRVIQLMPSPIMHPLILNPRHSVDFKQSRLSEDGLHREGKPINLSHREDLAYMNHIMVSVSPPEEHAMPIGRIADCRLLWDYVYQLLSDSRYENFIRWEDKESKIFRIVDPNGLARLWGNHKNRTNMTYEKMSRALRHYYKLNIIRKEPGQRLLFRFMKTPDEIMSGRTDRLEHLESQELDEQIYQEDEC
# CRX, sequence (O43186 whole entry): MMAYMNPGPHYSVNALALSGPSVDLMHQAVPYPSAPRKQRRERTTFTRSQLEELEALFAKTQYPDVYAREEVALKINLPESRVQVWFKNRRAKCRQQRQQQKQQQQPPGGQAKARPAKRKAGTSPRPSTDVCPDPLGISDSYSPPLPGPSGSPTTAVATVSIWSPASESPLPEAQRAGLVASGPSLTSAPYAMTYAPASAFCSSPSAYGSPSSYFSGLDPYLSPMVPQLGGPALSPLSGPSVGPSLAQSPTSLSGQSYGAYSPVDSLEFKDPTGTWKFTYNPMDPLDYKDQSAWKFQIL
# ETV1, sequence (P50549 whole entry): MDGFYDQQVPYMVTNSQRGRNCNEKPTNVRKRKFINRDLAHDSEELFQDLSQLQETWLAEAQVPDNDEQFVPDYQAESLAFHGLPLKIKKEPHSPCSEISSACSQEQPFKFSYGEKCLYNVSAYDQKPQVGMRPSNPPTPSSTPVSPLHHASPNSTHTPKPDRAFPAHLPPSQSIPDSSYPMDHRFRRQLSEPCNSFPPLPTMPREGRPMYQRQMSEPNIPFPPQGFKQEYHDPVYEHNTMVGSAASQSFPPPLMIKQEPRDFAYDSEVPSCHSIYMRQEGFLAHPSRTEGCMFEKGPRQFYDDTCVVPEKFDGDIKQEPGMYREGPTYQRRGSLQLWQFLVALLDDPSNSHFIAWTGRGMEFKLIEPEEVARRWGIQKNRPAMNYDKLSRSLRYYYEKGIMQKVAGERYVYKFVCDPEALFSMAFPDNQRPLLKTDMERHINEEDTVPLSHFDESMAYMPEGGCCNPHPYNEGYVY
sequence,measurement,setting,value
AGGTCT,binding signal,[1],"1.11 fold enrichment (6-mer frequency, TF over GST control)"
same,binding signal,[2],"1.2 fold enrichment (6-mer frequency, TF over GST control)"
same,binding signal,[3],"1.09 fold enrichment (6-mer frequency, TF over GST control)"
same,binding signal,[4],"1.13 fold enrichment (6-mer frequency, TF over GST control)"
same,binding signal,[5],"1.2 fold enrichment (6-mer frequency, TF over GST control)"
same,binding signal,[6],"1.23 fold enrichment (6-mer frequency, TF over GST control)"
same,binding signal,[7],"1.23 fold enrichment (6-mer frequency, TF over GST control)"
same,binding signal,[8],"1.08 fold enrichment (6-mer frequency, TF over GST control)"
same,binding signal,[9],"1.21 fold enrichment (6-mer frequency, TF over GST control)"
same,binding signal,[10],"1.16 fold enrichment (6-mer frequency, TF over GST control)"
same,binding signal,[11],"1.26 fold enrichment (6-mer frequency, TF over GST control)"
same,binding signal,[12],"1.14 fold enrichment (6-mer frequency, TF over GST control)"
same,binding signal,[13],"1.2 fold enrichment (6-mer frequency, TF over GST control)"
same,binding signal,[14],"1.1 fold enrichment (6-mer frequency, TF over GST control)"
same,binding signal,[15],"1.2 fold enrichment (6-mer frequency, TF over GST control)"
same,binding signal,[16],"1.16 fold enrichment (6-mer frequency, TF over GST control)"
same,binding signal,[17],"1.11 fold enrichment (6-mer frequency, TF over GST control)"
same,binding signal,[18],"1.07 fold enrichment (6-mer frequency, TF over GST control)"
